From PubChem BioAssay AID2314 (National Center for Advancing Translational Sciences (NCATS), 2010) come the findings set out here.

About 37,000 (12%) of roughly 300,000 compounds were called active. The full list was thinned out, with actives kept by preference. A number with no mark means an inactive call. Rule as the data show it: active = max response mostly above about 13% (no sharp cut-off); inactive = mostly below about 14%.

The assay can be described thus: Cycloheximide Counterscreen for Small Molecule Inhibitors of Shiga Toxin. Also: read at 38.3 µM for the half of the compounds with a filed dose; 0% is about no effect. As to conditions: cell reporter, cycloheximide protein synthesis inhibition counterscreen; active compounds read high.
Take `COc1cc(OC)c(NC(=O)C2CCCN2C(=O)OCc2ccccc2)cc1Cl` (centres undefined): the max response is -2.36%.

As to `O=C1c2ccccc2C(=O)c2c1cccc2N1CCN(CCO)CC1`, the max response was 28.2% (active).

For the compound `O=C(CSc1ncnc2c1cnn2CCc1ccccc1)Nc1ccc(F)cc1`, the max response is 2.37%.

For the compound `CN1CCc2ccccc2C1Cc1ccccc1NC(=O)c1sc2ccccc2c1Cl` (centres undefined), the max response was 5.79%.

As to `Fc1ccc(CNCc2ccc(Br)cc2)cc1`, the max response was 2.17%.

Turning to `CCOc1ccc(/C=N/Nc2nncc(-c3ccccc3)n2)cc1OC`, the max response is 5.88%.

Regarding `CC(=O)Oc1ccc(-c2nc3c(C)cccc3c(=O)o2)cc1`, the max response is -4.07%.

`OCc1ccc(OCCCOc2cccc3cccnc23)cc1`: the max response was 1.36%.

Consider `O=C(Nc1ccc(S(=O)(=O)Nc2ncccn2)cc1)C12CC3CC(CC(C3)C1)C2`, for which the max response was 1.99%.

`Cc1cc(=O)oc2c1ccc1ccccc12`: the max response was 0.801%.

Take `Cc1c([N+](=O)[O-])c(N)nn1C`: the max response is -1.77%.

Regarding `CC(=O)Nc1ccc(C(=O)N(C2=NC(C)CS2)c2ccc(Cl)cc2)cc1` (centres undefined), the max response is 28.7% (active).

Take `CC(C)(C)C1C/C(=C/c2ccco2)C(=O)/C(=C/c2ccco2)C1` (centres undefined): the max response is 46.9% (active).

For the compound `COc1ccc(N2CCN(CCNC(=O)Nc3cc(Cl)ccc3Cl)CC2)cc1`, the max response is -4.73%.

In the case of `CCOC(=O)C1CCN(Cc2nnc(-c3cccc(Br)c3)o2)CC1`, the max response is -0.93%.

With `Cn1c(SCc2c(F)cccc2Cl)nnc1-c1cnccn1`, the max response was 56.4% (active).

Consider `COCc1ccc(C(=O)N2CCc3c([nH]c4ccccc34)C2c2ccccn2)s1` (centres undefined), for which the max response is -4.02%.

For `O=C(Nc1nnc(SCc2ccccc2Cl)s1)c1cccc([N+](=O)[O-])c1`, the max response was -4.31%.

For the compound `Cc1nn(-c2ccccc2)c(=O)c2noc(C)c12`, the max response was -1.05%.

Take `O=C(NCCc1ccccc1)C(=O)NCC1OCCN1S(=O)(=O)c1cccs1` (centres undefined): the max response was 8.94% (active).

Regarding `COc1ccc(CNC(=O)COC(=O)/C=C/c2ccc(S(=O)(=O)N3CCOCC3)cc2)cc1`, the max response was 9.31%.

Consider `Oc1ccc(CN2CCN(c3ncccn3)CC2)cc1`, for which the max response was -3.1%.

In the case of `O=C(O)C1CCCN1C1=NS(=O)(=O)c2ccccc21` (centres undefined), the max response is -4.57%.

Consider `COc1ccc(NS(=O)(=O)c2cccc3nsnc23)cc1Cl`, for which the max response was -2.31%.

As to `Cc1ccc(NC(=O)CN(C)C(=O)c2ccc(Br)o2)cc1`, the max response is -4.89%.

Consider `CCc1ccccc1NC(=S)Nc1cc(OC)c(NC(=O)C(C)C)cc1OC`, for which the max response is -6.46%.

`O=C(NCCc1ccccc1)C1CC1`: the max response was 13%.

On to `COc1ccc2c(c1)C(NS(=O)(=O)OCC(Cl)(Cl)Cl)CCC2` (centres undefined), for which the max response was 0.921%.

In the case of `CCC(C)(C)NC(=O)CN(Cc1cccs1)C(=O)CNS(=O)(=O)c1ccc(F)cc1`, the max response was 1.08%.

For `Cc1ccc2c(c1)N(S(=O)(=O)c1cc(-c3cc(C)no3)ccc1C)CCO2`, the max response is 1.76%.

For the compound `CC(=O)Nc1ccc(NC(=O)C2CCCN(S(=O)(=O)c3ccc(Cl)cc3)C2)cc1` (centres undefined), the max response is -5.06%.

In the case of `CCOc1ccc(NC(=O)C(C)N2C(=O)c3ccccc3C2=O)cc1` (centres undefined), the max response was -2.64%.

Turning to `CCC(=O)Nc1ccc2nn(-c3ccc(F)cc3)nc2c1`, the max response is 48.7% (active).

In the case of `CCN1CCN(C(=O)Cn2nc(C)n3c(cc4c(OC)cccc43)c2=O)CC1`, the max response is 1.35%.

Turning to `CCCCCCCCCCOC(=O)Cn1c(COc2ccc(C)cc2)[n+](C)c2ccccc21`, the max response is -4.67%.

Take `Cc1ccc(C(=O)NCCNC(=O)c2ccccc2)cc1`: the max response is 2.82%.

As for `Cc1nn(-c2ccccc2)c(Cl)c1/C=N/NC(=O)c1nn(C)cc1[N+](=O)[O-]`, the max response is 30.2% (active).

As for `CCCc1nc2ccccc2c(C(=O)OCC(=O)c2ccc3c(c2)NC(=O)CO3)c1CC`, the max response is -2.81%.

For the compound `Cn1nc(-c2ccc(Cl)cc2)c2cc(C(=O)NCc3ccco3)sc21`, the max response is -3.6%.

`COc1ccc(C(=O)Nc2nc(-c3ccc(OC)cc3)c(-c3ccc([N+](=O)[O-])cc3)s2)cc1`: the max response was 9.79%.

Regarding `Cc1cc(Cl)c2oc(C(=O)N3CCC(O)(c4ccccc4)CC3)c(C)c2c1`, the max response was 4.04%.

In the case of `CN(C)S(=O)(=O)Oc1ccccc1C(=O)Nc1ccccc1Cl`, the max response is -4.26%.

Regarding `CCOC(=O)N1CCN(C(=O)CSc2ccc(Cl)cc2)CC1`, the max response is 20.3% (active).

As for `Cc1ccc(SCC(=O)NNC(=O)c2ccc(S(C)(=O)=O)cc2)cc1`, the max response was 5.01%.

With `CC(OC(=O)CN1C(=O)COc2ccccc21)C(=O)NCc1ccc(F)cc1` (centres undefined), the max response was -2.2%.

Take `CC(=O)N1CC(C)c2scc(C)[n+]2-c2ccccc21` (centres undefined): the max response is -4.21%.

Consider `CCn1c(-c2cc(OC)ccc2OC)csc1=Nc1c(C)n(C)n(-c2ccccc2)c1=O`, for which the max response is -0.97%.

In the case of `CCOC(=O)Nc1ccc2c(c1)N(C(=O)CCCl)c1ccccc1[S@]2=O`, the max response was 4.2%.

For `COc1ccccc1NC(=O)C1=C(C)Nc2nc3ccccc3n2C1c1cccs1` (centres undefined), the max response was -6.14%.

With `CCn1c(SCC(=O)Nc2ccc3c(c2)OCCO3)nnc1-c1ccncc1`, the max response was 2.74%.

Turning to `CSc1ccccc1NC(=O)c1ccc2c(c1)CCN2S(C)(=O)=O`, the max response is 43.6% (active).

For the compound `CCCCCn1c(=O)c(C(=O)NCc2ccccn2)c(O)c2ccccc21`, the max response was -1.8%.

Turning to `Cc1ccc(C2(C(F)(F)F)N=C3Sc4cc(C)cc(C)c4N3C(=O)N2)cc1` (centres undefined), the max response was 18.6% (active).

For the compound `COc1ccc(CC(=O)NCc2nnc(SCC(=O)Nc3ncc(C)s3)n2C)cc1`, the max response is 3.99%.

As to `CC1CCN(C(=O)CCc2nnc3ccc(NCc4ccco4)nn23)CC1`, the max response is -0.588%.

On to `CCC1OC(c2ccc([N+](=O)[O-])cc2)=Nc2ccccc21` (centres undefined), for which the max response is -5.5%.

On to `CC(=O)N1CC(=O)N(CC(=O)Nc2ccc(Br)cc2)C1=S`, for which the max response is -5.45%.

Consider `CCc1cccc(NC(=O)CCCN2C(=O)C(c3ccccc3)Oc3cccnc32)c1` (centres undefined), for which the max response is 11.2%.

For `C/C(=N\NC(=O)c1ccc(C)cc1)C1C(=O)c2ccccc2C1=O`, the max response is 23.4% (active).

Consider `CN(CCNC(=O)c1cc2c(-c3ccccc3F)nn(C)c2s1)C1CCCCC1`, for which the max response is -2.34%.

With `CC(C)(C)NC(=O)Cn1nnc(-c2ccccc2Cl)n1`, the max response was 53.5% (active).

On to `COc1cc(C(=O)NCCOC(=O)c2cccc(N(C)C)c2)cc(OC)c1OC`, for which the max response was -1.25%.

As for `O=C(CCC1CCCN(Cc2ccc(O)c(Cl)c2)C1)NCc1ccccc1F` (centres undefined), the max response is -1.08%.

With `Cc1ccc(S(=O)(=O)NCC(=O)N2CCN(c3ccccn3)CC2)cc1`, the max response was -5.16%.

In the case of `O=c1[nH]c(/C=C\c2cccc(C(F)(F)F)c2)nc(O)c1[N+](=O)[O-]`, the max response is -0.44%.

Turning to `Cc1ccc(C2CC(c3cccc(NS(C)(=O)=O)c3)=NN2S(C)(=O)=O)cc1` (centres undefined), the max response is 45.1% (active).

Take `COc1ccc(OC)c(NC(=O)Cc2cccs2)c1`: the max response was 5.9%.

As for `COc1cccc(C(C(=O)NC2CCCC2)N(C(=O)c2ccco2)c2cccc(C(C)=O)c2)c1OC` (centres undefined), the max response was 3.33%.

For the compound `COc1ccc(C(CC(=O)Nc2ccc(C)cc2)NC(=O)C(F)(F)F)cc1` (centres undefined), the max response is 12.7% (active).

Consider `Cc1ccc(-c2nc(-c3cccnc3)sc2CC(=O)Nc2ccc(C)c(Cl)c2)cc1`, for which the max response was 8.82%.

As to `O=C1N=C(N2CCCC2)S/C1=C\c1cccc(Br)c1`, the max response was 20.2% (active).

Consider `NNC(=O)CSc1nnc(-c2ccccc2)n1-c1ccccc1`, for which the max response was -4.61%.

With `O=C(NNC(=O)C1CCN(c2ncccn2)CC1)c1ccccc1`, the max response is -2.14%.

Consider `COc1cccc(C(=O)Nc2nnc(S(=O)(=O)N3CCOCC3)s2)c1`, for which the max response was -4.33%.

Turning to `CCCN1CCC(=O)N(C(CSc2ccc(C)cc2)Cc2ccccc2)CC1` (centres undefined), the max response is 7.93%.

For the compound `O=C1CCC(C(=O)N2CCC(O)(c3ccccc3)CC2)CN1CCc1ccccc1` (centres undefined), the max response is -0.943%.

`CN(C)C(CNC(=O)c1cccc(C#N)c1)c1ccco1` (centres undefined): the max response was 8.17%.

Regarding `O=C(Nc1ccc(C(=O)O)c(O)c1)c1ccccc1`, the max response is -3.21%.

Take `Cc1noc(C)c1COC(=O)c1cc2ccccc2cc1O`: the max response was -1.04%.

Consider `Cc1ccc(-n2nc3cc(C)c(NC(=O)c4cccnc4)cc3n2)cc1`, for which the max response was 15.8% (active).

For the compound `COc1ccc(OCc2n[nH]c(=S)n2N)cc1`, the max response is 5.41%.

As to `COc1ccccc1-c1noc(CSc2nc(C)cc(=O)[nH]2)n1`, the max response is 1.82%.

Consider `CCCc1cc(-c2nc(-c3ccc(C)cc3)cs2)ccn1`, for which the max response is 39.7% (active).

As to `S=C(NCCc1ccccc1)NCC1CCCO1` (centres undefined), the max response is 29.4% (active).

As to `Cc1[nH]c(=O)c(C(=O)/C=C/c2ccccc2)c2c1CCCC2`, the max response was -1.39%.

As for `O=C(CSc1nnnn1C1CCCC1)N1CCCCC1`, the max response is 27% (active).

For the compound `CC(C)[C@H](NC(=O)N1CCn2c1nc1ccccc12)C(=O)NCCc1ccccc1`, the max response is 11.9%.

Regarding `CC(=O)Nc1ccccc1C(=O)OCC(=O)c1cccc2ccccc12`, the max response was 7.37%.

As for `COc1ccc2[nH]c(=O)c(CNc3ccc(C)c(C)c3)cc2c1`, the max response is 15% (active).

`Cc1ccn2c(=O)c(C(=O)NCCC3=CCCCC3)c(O)nc2c1`: the max response is 16.1%.

For `COc1ccc(C(=O)NC(=S)NNC(=O)CCc2ccccc2)cc1`, the max response is 10.3%.

Consider `Cc1ccc2c(C)c(C(=O)N(C)Cc3ccncn3)oc2c1C`, for which the max response was -3.14%.

With `COC(=O)Cc1ccc(N(Cc2ccccc2F)S(=O)(=O)c2ccc(Br)cc2)cc1`, the max response is -4.43%.

As for `Cc1scc(C(=O)NNC(=S)NCc2ccccc2)c1C`, the max response was -0.644%.
